Consider 13 compounds from PubChem BioAssay (NCATS).

“And” between values parts separate entries of the source, which are not always exact repeats. Identical values can stand only once.

The experiment can be described thus: qHTS drug screen for cell cycle checkpoint inhibitors in PARPi-resistant BRCA-mutant ovarian cancer cell lines. (AID 1963452). As to conditions: PEO1/OlaR viability, CellTiter-Glo luminescence, 96 h; measured here: PEO1 parental Z-AUC; stronger effect = lower value. The essentials:
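PEO1, PEO4 and PEO1/OlaR ovarian cancer cells, 600 per well, exposed 96 h at 37C to a dilution series. Viability read by CellTiter-Glo luminescence, normalized to DMSO and empty wells; activity summarized as Z-AUC.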
As to `CCCCc1nc2cc(/C=C/C(=O)NO)ccc2n1CCN(CC)CC`, the Z-AUC is -0.0677.

Turning to `Cc1cnc(Nc2ccc(F)cc2Cl)nc1-c1c[nH]c(C(=O)NC(CO)c2cccc(Cl)c2)c1` (stereo not drawn), the Z-AUC is -0.607. For the compound `NC(=O)[C@H]1CCS[C@@H]2C[C@]3(CCCN3C(=O)Cc3ccc(NC(=O)COc4ccc(Cl)cc4Cl)cc3)C(=O)N12`, the Z-AUC was found to be 0.014. Take `CN(C)C1CCN(C(=O)c2ccc(NC(=O)Nc3ccc(-c4nc(N5CCOCC5)nc(N5CCOCC5)n4)cc3)cc2)CC1`: the Z-AUC was -2.41 and -1.47. Consider `CC#CC(=O)N1CCC[C@H]1c1nc(-c2ccc(C(=O)Nc3ccccn3)cc2)c2c(N)nccn12`, for which the Z-AUC was 0.632. Next, `FC(F)(F)c1ccc(Nc2nc(-c3c(C(F)(F)F)nc4ccccn34)cs2)cc1`: -1.08. Under `CN1CCN(C2CCC(n3cc(-c4ccc(Oc5ccccc5)cc4)c4c(N)ncnc43)CC2)CC1` (stereo not drawn) stands -1.14. Turning to `c1cn2cc(-c3ccc4cn[nH]c4c3)nc(Nc3ccc(N4CCOCC4)cc3)c2n1`, the Z-AUC was -0.0182. Under `Cc1c(NC(=O)c2cc(C(N)=O)nc3cc(F)ccc23)c(C(F)(F)F)nn1Cc1ccc(C#N)cc1` stands -1.49; under `CCS(=O)(=O)N1CCN(c2ccc(Nc3ncc(C(N)=O)c(NC4CC4)n3)cc2)CC1`, -0.223; under `C#CC[C@H](c1nc2cc(Cl)ccc2c(=O)n1Nc1ccccc1)N(CCCN)C(=O)c1cccc(Cl)c1F`, -1.73.

Consider `CCO[C@@H]1OC(=O)C[C@@H]1NC(=O)[C@@H]1CCCN1C(=O)[C@@H](NC(=O)c1ccc(N)c(Cl)c1)C(C)(C)C`, for which the Z-AUC stood at 0.457.

`CN[C@@H]1[C@H](O[C@H]2[C@H](O[C@@H]3[C@@H](O)[C@H](O)[C@@H](N=C(N)N)[C@H](O)[C@H]3N=C(N)N)O[C@@H](C)[C@]2(O)C=O)O[C@@H](CO)[C@H](O)[C@H]1O`: the Z-AUC is 0.947.
